# Assay results: the supplement of paper PMC6555819
# Key:
# Test in all cases: PBM binding z-score (relative to random genomic background probes); higher = stronger binding; sequences stand for … in GC…GCGATTGACAGCGTAGAATGAAGG
# [1] = tested on: FXR:RXRa (NR concentration 270 nM, RXRa partner concentration 90 nM)
# Outline: (§1)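 Scanned fluorescence from custom Agilent 4×180K protein-binding microarrays was regression-normalized. Binding z-scores use random background probes as reference. Ligand-free nuclear receptor dimers were incubated on the arrays for 1 h and detected with antibodies against each partner (one per run).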
# [2] = tested on: LXRa:RXRa (NR concentration 270 nM, RXRa partner concentration 90 nM)
# Outline: as §1
# [3] = tested on: LXRa homodimer (NR concentration 270 nM)
# Outline: as §1
# [4] = tested on: LXRb:RXRa (NR concentration 270 nM, RXRa partner concentration 90 nM)
# Outline: as §1
# [5] = tested on: LXRb homodimer (NR concentration 270 nM)
# Outline: as §1
# [6] = tested on: PPARa:RXRa (NR concentration 270 nM, RXRa partner concentration 90 nM)
# Outline: as §1
# [7] = tested on: PPARg:RXRa (NR concentration 180 nM, RXRa partner concentration 90 nM)
# Outline: as §1
# [8] = tested on: PPARg:RXRa 270nM:90nM, anti-RXR (NR concentration 270 nM, RXRa partner concentration 90 nM)
# Outline: as §1
# [9] = tested on: PPARg:RXRa 30nM:10nM, anti-RXR (NR concentration 30 nM, RXRa partner concentration 10 nM)
# Outline: as §1
# [10] = tested on: PPARg:RXRa 90nM:30nM, anti-RXR (NR concentration 90 nM, RXRa partner concentration 30 nM)
# Outline: as §1
Sequence,PBM binding z-score [1],PBM binding z-score [2],PBM binding z-score [3],PBM binding z-score [4],PBM binding z-score [5],PBM binding z-score [6],PBM binding z-score [7],PBM binding z-score [8],PBM binding z-score [9],PBM binding z-score [10]
CAACCTAGGTCAAGGTCAAAGTCGGTTTGTGCCA,6.38,5.56,3.63,4.92,1.07,5.51,5.92,5.74,2.75,4.69
CCTCGGAGGAAAACAGGAGGTCAGAGCTGCCAGA,0.663,1.69,1.63,1.44,-0.702,2.13,0.128,-0.0182,-0.762,-0.104
TTGAGTAGGTTACCAATGGGGCATTCAGCTTTCT,0.0857,1.41,-0.22,1.21,-0.0643,1.36,1.23,1.9,1.01,1.5
GCCATTAGTTGAAAGGGCAACCGAATGATTCTCG,0.121,0.648,0.0731,0.887,-0.56,2.25,2.41,4.11,1.8,3.93
ATCGTAAGGTCGAGGTGAGTATAGAGAAAGGGAA,2.64,1.91,0.0142,1.68,0.624,3.02,1.53,1.72,0.505,1.27
TCGAGTAGGTTAACAATGGGGCATTCAGCTTTCT,0.324,3.77,-0.204,1.79,-0.704,1.59,0.576,1.22,1.31,1.29
TGAATGAGGTTAAAGATCAGGAAACGTGGCGTCG,3.12,2.5,-0.309,1.69,-0.0435,4.49,5.58,6.34,4.41,6.93
TCGAGTAGGTTAGCGGCATTCAGAATGGCGTCGA,-0.731,-0.487,-0.848,-0.653,-1.3,0.0919,-0.173,0.409,0.448,0.475
CGTCCAAGGTCACAGGTCAGTGAAGAGATGACGG,7.44,5.62,1.31,4.1,0.374,6.12,7.73,6.93,3.6,5.82
TCGAGTAGGTTAGTCGGGTCATTCAGCCAACATA,1.62,1.62,0.312,1.98,-0.941,3.14,1.39,2.4,1.36,1.95
ATCTCTAGGTAAGACTCAGTTCAGTGCAGAACGC,0.385,0.334,0.807,0.371,0.594,0.349,0.209,0.0288,0.281,0.195
CGAACTAGGTCATCCAGGAGAGTGAATACATTGA,3.98,2.66,0.805,1.98,-0.132,4.89,7.72,6.23,3.86,5.76
CCTATTAGTTGACCATAAGGGCAACCAAAGCTCG,1.06,0.507,0.675,0.965,0.552,0.948,0.604,0.461,0.262,0.51
TCATATAGGTAAAGGTGCAAGTCGAACGATATGA,0.551,0.493,-0.176,0.57,-0.374,2.77,4.36,5.55,4.82,5.79
AGAATGAGGTTAAGATCAGGGATACAGAATACAT,2.25,1.75,0.0573,1.78,0.0208,3.7,2.77,2.46,0.866,1.71
TCAGACAGGTAAAGGTAACTCAGGTACGCAGTCG,1.07,3.02,0.16,1.79,0.229,1.48,1.11,2.56,4.03,3.14
CGAACTAGGTCATCCAGGACAGGGAATACATTGA,4.45,2.35,0.51,1.85,0.035,4.75,7.8,6.18,3.9,5.82
ATCGAACGGTCGTGAGGTGAGTATACAGAAAGGC,0.0725,-0.0756,-0.243,-0.299,-0.457,0.134,0.66,-0.0797,-0.119,-0.0767
ATCTCTGGGTAAAGATAGTTCAGTGAATGCAAAT,-0.122,3.7,0.422,0.738,0.449,0.473,0.419,0.54,0.327,0.434
AGAATGAGGTTAACATCAGGGAAACAGAATACAT,2.93,2.97,-0.211,2.21,-0.23,4.3,3.36,3.34,1.39,2.46
AGAATGAGGTTAAGATCAGGGGAACAGAATACAT,2.39,1.58,0.0516,1.98,0.284,3.55,2.33,2.48,0.75,1.88
CCTAGTAGTTGACCATAAGGGCAACCGAAGCTCG,0.577,0.379,0.118,0.228,0.0472,0.369,0.269,0.285,-0.556,0.0396
TCATATAGGTAGAAGGTGAAAGTCGGTGTGGTAA,1.26,1.21,0.0834,1.16,-0.0966,3.46,5.61,6.84,5.99,7.35
TGAATGAGGTTAATGATCAGGGAACGTGGCGTCG,1.4,1.33,-0.115,0.692,0.285,2.39,1.58,1.84,0.601,1.17
ATCGAAAGGTCGAGGTGAGAATAGAGAAAGGGAA,4.1,3.48,0.181,2.84,0.399,4.79,3.58,3.93,1.56,2.64
